Source: PubChem BioAssay
esBAF inh: inhibitors of esBAF chromatin remodeling in mouse ES cells; AID 602393; Bmi1-luciferase knock-in reporter, 24 h; 100% = twice the neutral-well signal; 350,000 compounds, 2% hits; reporter increase, % at 12.5 µM; in the data active = activation above about 40%; inconclusive = no clear call, values can overlap the other calls;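 also: 0% = median of the plate's neutral control wells and 100% = double that signal; a rise in the Bmi1 reporter signal indicates esBAF inhibition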
MITF TRPM1 HTS: activators of MITF-driven TRPM1 promoter activity in SK-MEL-5 cells. 300,000 compounds, 0.75% hits. AID 588334. activation, % at 12.5 µM. SK-MEL-5 TRPM1-promoter luciferase, 24 h; % of positive control, neutral wells = 0;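 active = mean activation of at least 80% with every replicate also reaching 80%; inconclusive = mean reaches 80% but some replicate falls short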;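 also: 0% = neutral control wells and 100% = parthenolide positive control wells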
Wnt act: activates Wnt/beta-catenin signaling in a reporter cell assay | activator, plate reader | activation, % at 9.35 µM | 300,000 compounds, 1.2% hits | AID 743398; in the data active = activation above about 30%, passing the limit was not always enough; inconclusive = no clear call, values can overlap the other calls;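 also: 0% = neutral control wells and 100% = positive control wells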
EWS-Fli inh: blocks EWS/Fli oncoprotein-driven transcription | A673 NR0B1-luciferase reporter, viability-normalised | inhibition, % at 12.6 µM | 350,000 compounds, 0.67% hits | AID 651661;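 active = mean inhibition of at least 50% after viability correction, with every replicate also passing that limit; inconclusive = mean reaches 50% but only one of two replicates passes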;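 also: firefly luciferase signal divided by Alamar Blue viability fluorescence both relative to DMSO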
PAX8 reporter: PAX8 transcriptional activity inhibition. RMG-I TPO-luciferase reporter, SteadyGlo, 24 h. inhibition, % at 12.6 µM. 360,000 compounds, 1.2% hits. AID 652154;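 active = mean replicate inhibition at least 60% with every replicate also reaching 60%; inconclusive = only one of the two criteria is met; inactive = mean below 60% and not all replicates reaching 60%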;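 also: luciferase light reporting Pax8 driven TPO promoter activity; plate controls were median of neutral control wells for no effect and mitoxantrone controls for full effect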
TRPM1 prom inh: MITF TRPM1 promoter inhibition in SK-MEL-5 cells | inhibition, % at 12.5 µM | 330,000 compounds, 0.83% hits | AID 488899 | SK-MEL-5 TRPM1 promoter luciferase, 24 h;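 active = mean inhibition across replicates of 60% or more, whatever share of single replicates reaches that level; inconclusive = some that reach 60%, reason not given; inactive = mean inhibition across replicates below 60%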
An asterisk follows results filed as active; ? = inconclusive; · = no result given; ! = not confirmed by another sample. In the library only some 4% were active in any assay of this set; here they are far more common.

SMILES	esBAF inh	MITF TRPM1 HTS	Wnt act	EWS-Fli inh	PAX8 reporter	TRPM1 prom inh
CN1C(=O)c2cc(NC(=O)Nc3ccc(Cl)cc3)ccc2OC[C@@H]2O[C@H](CC(=O)O)CC[C@@H]21	3.3	·	·	-4.0	4.4	·
CO[C@H]1CN(C)C(=O)c2ccc(NC(=O)Nc3ccc(Cl)c(Cl)c3)cc2OC[C@H](C)NC[C@H]1C	4.6	·	·	5.1	44.8	·
Cc1cc2ccccn2c1C(=O)c1ccc([N+](=O)[O-])o1	-0.1	-29.9	7.0	21.2	73.2*	36.4
CCC(=O)OCC(=O)Nc1ccc(OC)cc1[N+](=O)[O-]	-8.5	2.4	0.2	2.1	9.8	-1.3
COC(=O)c1nn(-c2ccc(C)cc2)c2nnc(Cc3ccccc3)c(=O)n12	·	-0.8	36.7*	·	13.6	1.4
O=C(Nc1ccccc1)C(=O)Nc1cccnc1	2.2	33.4	41.3*	-8.3	-67.6	-34.9
C[C@H](CO)N1C[C@H](C)[C@@H](CN(C)Cc2ccc(C(=O)O)cc2)Oc2ccc(NC(=O)C3CC3)cc2C1=O	-1.3	·	·	·	-25.3	·
OCCNCc1ccc(OCc2ccc(Cl)cc2Cl)cc1	18.1	23.7	33.8*	-63.0	-66.3	-22.9
O=C(CSCc1nc2ccccc2[nH]1)Nc1ccccc1	4.3	-24.0	·	·	·	27.9
COc1ccc2nc(SCc3cccc(C)c3)nc(C)c2c1	·	70.7	47.7*	·	-148.0	-61.8
COc1cccc2c(N/N=C/c3ccccc3)cc(C)nc12	6.3	-2.5	6.7	5.6	-5.7	4.6
Cn1cnc(S(=O)(=O)N[C@H]2C=C[C@@H](CC(=O)Nc3ccc(-c4ccccc4)cc3)O[C@H]2CO)c1	1.1	·	·	-9.9	-1.2	·
O=C(Nc1ccccc1)c1ccc(C(=O)Nc2ccccc2)nc1	22.3	55.1	43.7*	-95.7	-14.3	-55.0
CC1(C)CSC(=NCc2ccccc2)N1C(=O)c1cccc([N+](=O)[O-])c1	·	13.0	-2.5	-22.2	69.0*	-9.6
O=C1CCCCCN1Cc1nnc(SCc2nc3ccccc3s2)n1-c1ccccn1	?	·	56.9*	·	-60.5	-21.8
NC(=S)c1ccc(OCCCc2ccccc2)cc1	71.3*	·	37.0*	-61.8	-224.3	·
CS(=O)(=O)Nc1cccc(-c2cc(NC=O)c3ncc(-c4ccc(F)c(Cl)c4)n3c2)c1	11.7	·	-4.1	11.1	64.1*	·
O=C(Nc1ccccc1F)N1C[C@@H]2[C@H](c3ccccc31)[C@@H](CO)N2C(=O)c1ccccn1	1.5	·	·	-4.9	-39.0	·
Cc1ccc2cc(CN(CC3CCCO3)C(=O)Nc3ccccc3F)c3nnnn3c2c1 (stereo not drawn)	45.1*	29.3	2.2	-39.3	-50.5	-22.6
O=C(Nc1ccc(C(=O)Oc2ccccc2)c(O)c1)c1ccco1	56.5*	78.7	·	·	·	-76.7
COc1ccccc1-c1ccc(NC2CCCC2)nn1	63.4*	33.2	·	·	·	-31.5
O=C(Nc1ccc(NC(=O)c2ccccc2F)cc1)c1cccs1	73.6*	136.9*	37.0*	-107.0	-143.2	-129.9
O=[N+]([O-])c1cc(C=NN2CCCCCC2)ccc1Cl	73.8*	48.8	40.1*	-107.1	-210.4	-41.5
O=C(Cc1ccncc1)NCC[C@@H]1CC[C@@H](NC(=O)C2CCCCC2)[C@@H](CO)O1	-0.2	·	·	2.8	1.8	·
C[C@@H]1CCCCO[C@H](CN(C)CC2CCCCC2)[C@H](C)CN([C@H](C)CO)C(=O)c2cc(NS(=O)(=O)c3ccccc3)ccc2O1	1.7	·	·	-8.9	92.3*	·
SMILES	esBAF inh	MITF TRPM1 HTS	Wnt act	EWS-Fli inh	PAX8 reporter	TRPM1 prom inh
Cc1ccc(-c2cc(C(=O)N3CCCc4ccccc43)no2)cc1	71.8*	?	11.3	-90.0	-114.3	-94.7
O=C(C[C@@H]1CC[C@H]2[C@@H](COC[C@H](O)CN2C(=O)Nc2ccc(Cl)c(Cl)c2)O1)NCc1ccc(Cl)cc1	-3.3	·	·	-2.3	95.3*	·
CSc1nnc(-c2ccncc2)n1/N=C/c1cn(-c2ccccc2)nc1-c1ccc(Cl)cc1	-7.0	·	10.7	-20.6	-1.4	-14.6
O=C(Nc1ccc2c(c1)[C@@H]1C[C@@H](CC(=O)N3CCCCC3)O[C@H](CO)[C@@H]1O2)c1cccnc1	-2.2	·	·	-4.7	-0.7	·
CCCNC(=O)Nc1ccc2c(c1)C(=O)N(C)C[C@@H](OC)[C@@H](C)CN(C(=O)C1CCC1)[C@@H](C)CO2	-1.3	·	·	-6.7	-11.9	·
O=C(Nc1ccc(N2CCN(C(=O)c3ccccc3)CC2)cc1)c1ccc(Br)o1	13.6	5.7	·	·	·	-5.4
Cc1ccccc1Nc1nc(N)nc(COC(=O)[C@@H](NC(=O)c2ccco2)C(C)C)n1	·	-1.5	-2.5	-6.6	12.3	4.8
O=c1cc(-c2ccc(O)cc2)oc2ccc3ccccc3c12	-82.4	-82.8	-13.8	88.6*	110.3*	83.1*
COc1ccc(C(=O)N/N=C\c2ccoc2)cc1	·	-2.4	5.3	-39.2	-33.5	4.4
O=[N+]([O-])c1ccccc1S(=O)(=O)N1CCN(Cc2ccc(OCCO)cc2)CC1	·	·	·	6.7	4.7	·
C[C@@H]1CCCCO[C@@H](CN(C)Cc2ccc(Cl)c(Cl)c2)[C@@H](C)CN([C@H](C)CO)C(=O)c2cc(NC(=O)CCC(F)(F)F)ccc2O1	5.8	·	-3.4	4.5	67.3*!	·
O=C(O)C1CCCN1c1nc(-c2ccc(Cl)c(Cl)c2)cc(C(F)(F)F)n1 (stereo not drawn)	26.8	·	-4.8	8.3	77.4*	·
CN(C)c1ccc(C=C2SC(=S)NC2=O)cc1	53.8*	20.9	-1.1	-85.6	-171.6	-26.7
O=C(CC(c1ccccc1)c1cc(Cl)ccc1O)N1CCCC1 (stereo not drawn)	·	-10.7	5.3	5.4	1.9	9.0
Cc1ccc(NC(=S)/C(C#N)=C2/Nc3ccccc3S2)cc1	-2.7	·	-1.9	-8.7	83.9*	·
Nc1c(-c2ccc(Cl)cc2)cnc2c(-c3ccc(F)cc3)cnn12	?	111.2*	45.6*	-125.1	-128.3	-108.0
COC(=O)C1=C(C)N(Cc2ccccc2)C(=NCc2cccc(C(F)(F)F)c2)N[C@H]1c1cccc(C(F)(F)F)c1	-82.5	-94.1	·	·	·	96.0*
CCC(=O)N1CC2(C1)CN(C(C)=O)[C@@H](CO)c1[nH]c3cc(OC)ccc3c12	·	·	·	-3.6	·	·
Cc1ccc(S(=O)(=O)N2CCCCC2CCNC(=O)C(=O)NCc2ccncc2)cc1 (stereo not drawn)	·	-32.0	8.2	2.8	76.4*	35.3
CCCCOc1cccc(C(=O)Nc2ccc(NC(=O)c3cccs3)cc2)c1	-1.0	·	-3.3	52.7*	5.7	54.2
CC1CN(C(=O)CSc2nc(-c3ccc(F)cc3)cs2)CC(C)O1 (stereo not drawn)	-4.4	8.3	-2.6	·	·	-6.9
CCCC(=O)N1CC2(CCN(C(=O)Nc3cccc(F)c3)CC2)c2c(n(C)c3cc(OC)ccc23)[C@@H]1CO	·	·	·	-8.6	·	·
